# Data from article PMC5540273 (PLoS ONE, 2017).
# Tested on: EPHB6
# 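Also: kd values determined as follow-up on hits from a single-replicate KINOMEscan panel screen.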
row,Structure (SMILES),Kd [nM]
1,Cl.c1ccc(Cn2cnc3cc(Nc4ncnc5ccccc45)ccc32)cc1 [GW272142],510
2,C[C@@H]1CC[C@H](C(=O)NC2CCCCC2)CN1c1cc(-c2ccc3c(N)n[nH]c3c2)nc(N)n1 [GSK2291363],49
3,Nc1nccc2scc(-c3ccc4c(c3)CCN4C(=O)Cc3ccccc3)c12 [GSK2576924],340
4,COc1cc(Nc2nccc(N3CCC(NC(=O)C4COc5ccccc5O4)C3)n2)cc(OC)c1OC (centres unmarked) [GSK1379761],110
5,COc1cc(Nc2nccc(N3CCC(NC(=O)C(C)c4ccc(Cl)cc4)C3)n2)cc(OC)c1OC (centres unmarked) [GSK1379757],100

# Tested on: T1, GRK3
# T1 construct: gene ADRBK2
row,Structure (SMILES),Kd [nM]
1,O=C(Nc1n[nH]c2nc(-c3ccccc3)c(Cl)cc12)C1CC1 [SB-734909],> 10000
2,Cc1nn2c(=O)cc(N3CCOCC3)nc2n1Cc1cccc(Cl)c1Cl [GSK2342769],> 10000
3,Nc1nccc2scc(-c3ccc4c(c3)CCN4C(=O)Cc3ccccc3)c12 [GSK2576924],> 10000

# Tested on: GSK3A
row,Structure (SMILES),Kd [nM]
1,CCCC(=O)Nc1n[nH]c2ncc(-c3cccc4ccccc34)cc12 [SB-642057],360
2,O=C(Nc1n[nH]c2nc(-c3ccccc3)c(Cl)cc12)C1CC1 [SB-734909],390
3,Nc1n[nH]c2nnc(-c3ccccc3)c(-c3ccccc3)c12 [GW554060],300
4,COc1ccc(-c2coc3ccc(-c4nnc(SCc5cccc(C#N)c5)o4)cc23)cc1,150
5,CCS(=O)c1ccc(-c2coc3ccc(-c4nnc(C)o4)cc23)cc1 (centres unmarked),260
6,O=C(Nc1n[nH]c2nc(-c3ccccc3)c(Br)cc12)C1CC1 [SB-708998],410
